SMN2 splice enh: enhancers of SMN2 splice variant expression | Potency, µM (top dose mostly 46.1 µM), inactives show at the highest dose activity change, positive = activation, most hits filed as activators | HEK293 SMN2-luciferase splicing reporter, luminescence, 30-36 h | 210,000 tested, 2.8% active; further: % of control where 0% means no effect; nearly all actives have a fitted effect of over 55% in size
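qHTS luciferase splicing reporter: luminescence rises when SMN2 exon 7 is included in transfected HEK293 cells. Compound exposure lasted 30-36 h at 37C, with 4.5 mM final sodium butyrate as control, followed by a ONE-Glo read.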
FLuc counter: firefly luciferase modulation, counter-screen for miR-21 project; P08659; purified FLuc, Km substrates, luminescence inhibition; Potency, µM (top dose mostly 57.5 µM), for inactives: top-dose activity change, negative = inhibition, usual class: inhibitors; 360,000 tested, 6.9% active; AID 588342;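 further: plate controls were vehicle for no effect and reference inhibitor for full effect; nearly all actives have a fitted effect of over 55% in size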
Target sequence (P08659 whole entry, looked up): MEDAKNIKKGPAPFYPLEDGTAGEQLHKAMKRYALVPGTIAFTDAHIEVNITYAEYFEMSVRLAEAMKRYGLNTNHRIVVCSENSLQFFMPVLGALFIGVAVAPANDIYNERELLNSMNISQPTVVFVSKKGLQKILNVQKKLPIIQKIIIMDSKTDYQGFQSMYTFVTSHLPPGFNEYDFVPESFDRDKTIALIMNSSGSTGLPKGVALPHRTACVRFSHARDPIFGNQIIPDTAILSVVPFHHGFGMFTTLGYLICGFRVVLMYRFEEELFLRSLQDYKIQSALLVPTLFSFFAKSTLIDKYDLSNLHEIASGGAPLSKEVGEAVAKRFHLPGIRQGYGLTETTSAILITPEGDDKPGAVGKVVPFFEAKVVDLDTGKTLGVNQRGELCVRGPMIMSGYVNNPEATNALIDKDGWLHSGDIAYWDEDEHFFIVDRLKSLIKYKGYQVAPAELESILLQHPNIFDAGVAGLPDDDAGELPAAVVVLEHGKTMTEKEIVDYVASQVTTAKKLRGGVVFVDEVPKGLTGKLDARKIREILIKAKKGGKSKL
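Biochemical qHTS of compounds, final roughly 60 µM downward over six points, against 10 nM purified firefly luciferase using Km concentrations of substrates (10 uM D-luciferin, 10 uM ATP) in Tris acetate pH 7.5 buffer; luminescence output.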
p53 reactivator: mutant p53 re-activation in reporter cells; 320,000 tested, 0.063% active; Potency, µM (doses to about 92.2 µM), inactives show at the top dose activity change, positive = activation, most hits filed as activators; H1299 p53-A138V BP100-luciferase reporter, luminescence, 24 h; AID 504706; further: % of control where 0% means no effect; nearly all actives have a fitted effect of over 45% in size
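H1299 (p53-null), stable ts p53-A138V + BP100-Luc; 1000 cells/well, Opti-MEM/10% FBS; cpd 4 pt, 1:5; 24 h, 37 deg C, 5% CO2; detection reagent 10 min RT; luminescence.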
Rab9 prom act: Rab9 promoter activation. Huh7 Rab9 promoter-luciferase reporter, luminescence, 24 h. Potency, µM (titrated, usually from 9.22 µM), without a hit: top-dose activation, negative = inhibition, actives largely listed as activators. 320,000 tested, 2.8% active; further: % of control where 0% means no effect; nearly all actives have a fitted effect of over 60% in size
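Huh7 reporter line, Rab9 promoter upstream of luciferase. Compound exposure 24 h at 37 °C in reduced-serum medium with 10% FBS. Read-out: luminescence.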
ELG1 genotox: induces genotoxicity in HEK293T cells with luciferase-tagged ELG1; Potency, µM (doses to about 46 µM), for the others: top-dose activity change, positive = activation, usual class: activators; 330,000 tested, 1.3% active; HEK293T ELG1-luciferase reporter, luminescence, 16 h; AID 504466; further: % of control where 0% means no effect; nearly all actives have a fitted effect of over 60% in size
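Quantitative HTS format in 1536-well plates. HEK293T ELG1-luciferase reporter cells receive test compound and are incubated 16 hr at 37 °C, 5% CO2; ONE-Glo added, 30 min room temperature, then luminescence read.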
NPC1 prom act: NPC1 promoter activation; Potency, µM (titrated, usually from 9.22 µM), for the others: top-dose activation, hits mostly activators; Huh7 NPC1 promoter luciferase reporter, 24 h; 320,000 tested, 2.4% active; AID 485313; further: % of control where 0% means no effect; nearly all actives have a fitted effect of over 60% in size
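Luciferase expression driven by the NPC1 promoter was measured in stably transfected Huh7 cells after a 24 h compound incubation, using a luciferase reagent and a luminescence read.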
* = called active by the depositor; ? = inconclusive; · = no result given. This is a sample that favours compounds with a hit; in the whole collection about 7.3% have one here. The call rests on the fitted dose curve; in most records, active means well fitted curve in the direction sought with a large enough effect; inconclusive means small, poorly fitted or top-dose-only effect, or another doubt; inactive means no such curve, though single readings can be large; an effect the other way counts as inactive or inconclusive. Potency means the concentration at half of the fitted maximal effect.

SMILES	SMN2 splice enh	FLuc counter	p53 reactivator	Rab9 prom act	ELG1 genotox	NPC1 prom act
O=C(NCc1ccccc1)c1cccc(COc2ccc3c(c2)CCC3)c1	1.26µM*	1.35µM*	?	0.355µM*	0.651µM*	0.355µM*
Nc1ccc(-c2nc3c(Cl)cc(N)cc3[nH]2)cc1	-26.4%	21.3µM*	-31.7%	-13.2%	-4.4%	-26.3%
O=C(Nc1ccccc1C(F)(F)F)N1CCOc2ccc(Cl)cc21	·	-11.3%	·	·	·	·
Cc1ccc(N=C2NC(=O)/C(=C\c3ccco3)S2)cc1	16.2%	16.9µM*	?	?	?	?
Cc1c(/C=C/C(=O)c2ccccc2)cnn1C	?	4.78µM*	?	?	?	?
COc1ccc(-c2sc(NC(C)=O)nc2-c2ccccc2)cc1	8.6%	-1.0%	-5.6%	-1.4%	-0.3%	-5.2%
Cc1cc(O)c(C(=O)Nc2cccc(Cl)c2)c(=O)n1C	·	3.38µM*	-3.3%	2.51µM*	10.3µM*	2.24µM*
Nc1ccc2nc(-c3ccccc3)[nH]c2c1	17.8µM*	7.57µM*	8.5%	3.16µM*	?	3.16µM*
CCOC(=O)c1ccc(NC(=O)c2sc3ccccc3c2Cl)cc1	7.1%	3.0%	·	·	·	·
COc1cc([C@@H]2Nc3c(F)cccc3[C@@H]3C=CC[C@@H]32)cc(Br)c1OC	-5.0%	6.0%	·	·	·	·
COC(=O)c1cccc(NC(=S)NCc2ccc(F)cc2)c1	7.08µM*	3.8%	-4.8%	-6.0%	-3.7%	10.1%
CC1=NN(C(N)=S)C(=O)C1N=Nc1c(C)cc(C)cc1C (stereo not drawn)	-26.1%	?	1.0%	25.9%	?	-1.0%
COc1cc(NC(=O)c2cc(-c3ccccc3)on2)cc(OC)c1OC	·	-2.3%	·	-2.6%	-8.2%	-2.6%
Cc1cc(C)c2oc(-c3ccc(NC(=O)c4cc(Br)ccc4Cl)cc3)nc2c1	-24.8%	-5.3%	·	·	·	·
Cc1cc(NC(=O)CSc2nc3c([nH]c4ccccc43)c(=O)n2-c2cccc(Cl)c2)no1	·	-3.3%	·	·	·	·
O=C(NC1=NCCS1)c1ccc(Cl)c(Cl)c1	·	4.78µM*	-1.1%	0.631µM*	?	0.631µM*
Cc1ccc(C(=O)/C=C/Nc2cccc([N+](=O)[O-])c2)o1	14.1µM*	5.36µM*	?	3.16µM*	?	?
COCCn1c(C)cc(C(=O)CSc2n[nH]c(N)n2)c1C	1.4%	?	17.4%	21.5%	?	13.2%
OCCCNc1c2c(nc3cc(-c4ccc(Cl)cc4)nn13)CCC2	·	12µM*	3.0%	-0.4%	4.9%	-0.2%
Cc1ccc2c(C)c(C(=O)Nc3cccnc3)oc2c1	-17.6%	6.75µM*	19.4%	?	?	24.0%
O=C(NC1CCCCC1)C(=O)c1c[nH]c2ccccc12	·	10.7µM*	?	3.16µM*	14.6µM*	?
COc1cccc(OCc2cc(C(=O)N(C)Cc3nccn3C)no2)c1	·	19µM*	?	1.78µM*	?	2.82µM*
CCOc1ccccc1OC(=O)c1cc2ccccc2oc1=O	3.5%	?	1.0%	-4.3%	5.2%	1.9%
CCOC(=O)c1ccc(NC(=O)Cn2cc(C(=O)C3CC3)c3ccccc32)cc1	-6.3%	1.8%	·	·	·	·
Cc1cc(C2=NNC(=NC3CC3)SC2)c(C)n1Cc1ccco1	-69.5%	0.12µM*	-13.7%	-50.0%	17.8%	-33.6%
SMILES	SMN2 splice enh	FLuc counter	p53 reactivator	Rab9 prom act	ELG1 genotox	NPC1 prom act
O=C(CSc1ncc2c(n1)-c1ccccc1N(Cc1ccc(F)cc1)S2(=O)=O)c1ccc(Cl)cc1	·	1.6%	·	·	·	·
O=C(CN1CCOCC1)Nc1nc(-c2ccc(Cl)cc2)cs1	·	-14.0%	-5.8%	1.3%	-11.5%	-4.9%
CC(C)(C)OC(=O)NCCC(=O)N/N=C/c1ccc2nccnc2c1	·	-6.4%	-2.8%	-3.1%	0.2%	-2.9%
CCSc1nnc(NC(=O)COc2ccccc2)s1	-2.0%	-10.5%	4.1%	5.4%	16.5%	1.2%
Cc1ccccc1-c1cc2c(nn1)-c1ccccc1C2=O	?	1.35µM*	28.8%	3.98µM*	?	3.16µM*
Cc1ccc2nc(Cl)c(/C=N/Nc3ccc(C(=O)O)cc3)cc2c1	·	0.0675µM*	8.9%	0.447µM*	?	0.316µM*
CCn1c(C)nc2cc(C(=O)N/N=C/c3ccccc3)ccc21	17.8µM*	21.3µM*	23.7%	3.55µM*	9.2µM*	3.16µM*
CSc1ccc(-c2nc3cccc(C)n3c2Nc2ccc3c(c2)OCO3)cc1	1.2%	-5.4%	·	·	·	·
COc1cccc(C(=O)Nc2ccccc2-c2nnc(-c3cccc(OC)c3)o2)c1	2.9%	2.69µM*	·	·	·	·
CC(C)c1ccc(/C=c2\sc3nc(-c4ccncc4)nn3c2=O)cc1	6.9%	2.39µM*	18.1%	16.9%	3.7%	20.3%
Cc1ccc(Nc2ccccc2)cc1	-4.0%	-21.2%	-3.5%	1.4%	0.2%	5.6%
N#Cc1ccc(CN2CC[C@@]3(CCCN(C(=O)c4cccc(F)c4)C3)C2)cc1	-44.7%	·	·	·	·	·
COc1cc(/C=C/c2noc(-c3ccccc3O)n2)cc(OC)c1OC	12.7%	0.5%	4.5%	26.5%	10.1%	21.8%
O=C(Cc1ccc2c(c1)OCCO2)c1c(O)cc(O)cc1O	10.7%	26.9µM*	?	?	17.3%	26.6%
CCOC(=O)c1cc(C)n(CC2CCC(C(=O)Nc3ccc(OC)cc3)CC2)c1C (stereo not drawn)	·	-3.7%	·	·	·	·
Cc1ccc(C(=O)CC(c2cccs2)S(=O)(=O)c2ccc(C)cc2)cc1 (stereo not drawn)	22.1%	1.35µM*	?	?	?	27.8%
Cn1c2ccccc2c(=O)c2cc(C#Cc3ccccn3)ccc21	·	3.01µM*	25.0%	5.01µM*	?	2.51µM*
CC(C)c1nnc(NC(=O)C2CCCO2)s1 (stereo not drawn)	·	-3.8%	5.1%	3.6%	6.8%	2.0%
O=C(O)c1ccc(NC(=O)c2cn(-c3ccccc3)nc2-c2ccccc2)cc1	?	1.2µM*	29.9%	27.9%	11.3%	23.4%
CCOC(=O)NCc1ccc2[nH]c(C)cc2c1	·	?	13.8%	26.3%	?	20.0%
C=CCn1c(/N=C/c2ccc(OC)cc2)nc2ccccc21	·	0.426µM*	4.0%	-2.4%	-2.2%	-5.0%
